Compound activity (PubChem BioAssay)
An excerpt weighted towards active compounds, which were near 2.1% of everything screened.
PrPC TRFRET = reduces human prion protein on the cell surface. cell surface PrPC, TR-FRET read-out. 370,000 tested, 0.43% active. AID 720596. P04156. inhibition, % at 13.8 µM; in the data active = inhibition above about 24%; also: 0% = median of the test wells and 100% = reference compound wells
CCHF vOTU inh = blocks the CCHF virus ovarian tumor domain protease. CCHFV vOTU protease, Pep-AMC fluorescence. inhibition, % at 11.5 µM. 370,000 tested, 0.55% active; in the data active = inhibition above about 30%; also: 0% = vehicle wells with enzyme and 100% = no enzyme wells
ugtP null kill = growth inhibition of S. aureus ugtP deletion strain | S. aureus RN4220 ugtP deletion, OD600 growth, 16 h | growth inhibition, % (test concentration not listed) | 330,000 tested, 0.54% active | AID 1259309; in the data active = growth inhibition above about 68%;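 also: plate controls were untreated wells for no effect and antibiotic for full effect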
Sa RN4220 lethal = kills Staphylococcus aureus RN4220 | S. aureus RN4220 growth, OD600, 16 h | AID 1259311 | 330,000 tested, 0.33% active | inhibition, % (no concentration beside the values); in the data active = inhibition above about 85%;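 also: plate controls were untreated cells for no effect and reference antibiotic for full effect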
PfHsp40 rescue = compounds rescuing yeast from Plasmodium falciparum HSP40 toxicity; S. cerevisiae expressing PfHsp40, growth rescue, ATP luminescence; AID 504582; growth rescue, % at 12.5 µM; 340,000 tested, 0.68% active; in the data active = growth rescue above about 28%, passing the limit was not always enough; inconclusive = no clear call, values can overlap the other calls;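 also: yeast W303a lacking pdr1 and pdr3 grown in galactose medium; growth measured after three days at 30 °C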
PrP UTR inh = suppresses PrP 5' UTR mRNA reporter expression; cell-based PrP 5' UTR mRNA reporter, plate reader; inhibition, % (no concentration beside the values); 340,000 tested, 0.35% active; AID 488862; in the data active = inhibition above about 52%; also: 0 = median of the neutral control wells
PrP UTR cherry = prion 5' UTR mRNA inhibition, cherry-pick retest | shares compounds with PrP UTR inh | cell-based prion protein 5' UTR reporter, plate reader | inhibition, % at 2.5 µM | 1,100 tested, 48% active; in the data active = inhibition above about 54%; inconclusive = no clear call, values can overlap the other calls
* hit, by the source's call; ? = inconclusive; · = no result given; ! = not active in a repeat.

SMILES | PrPC TRFRET | CCHF vOTU inh | ugtP null kill | Sa RN4220 lethal | PfHsp40 rescue | PrP UTR inh | PrP UTR cherry
Cc1nn(C(C)(C)C)c(C)c1/C=N/OC(=O)Nc1ccc(Cl)cc1 | 11 | -3 | · | · | 10 | 94* | 93*
Cc1nn(-c2ccccc2Cl)c(Cl)c1/C=N/Nc1nc2ccccc2s1 | 6 | 20 | · | · | ? | 87* | 81*
CCC1CCCCN1C(=S)NC(=O)c1ccc(F)c(S(=O)(=O)N2CCOCC2)c1 (stereo not drawn) | 5 | 3 | 0 | 3 | 0 | 59* | 5
Nc1ccc(O)c([N+](=O)[O-])c1 | -7 | 13 | 16 | 4 | -1 | -6 | ·
CC=C(C)C(=O)Nc1cccc(C2=NOC3(C2)CC(C(N)=O)N(C(=O)C(c2ccccc2)c2ccccc2)C3)c1 (stereo not drawn) | · | · | 3 | 4 | · | · | ·
O=C(NCc1ccco1)c1cc(-c2ccccc2)nn1CC1CC(c2cccnc2)=NO1 (stereo not drawn) | -2 | -4 | 1 | 2 | 1 | -18 | ·
COc1ccccc1/C=C/C(=O)NCC(=O)NN=C(C)c1ccc(Cl)cc1 | · | · | -9 | 1 | · | · | ·
COc1ccc(C(=O)Nc2cc(C)on2)c(OC)c1 | -1 | 3 | 4 | 0 | 0 | -50 | ·
CC(C)(C)c1ccc(-c2noc(CCC(=O)Nc3cccnc3)n2)cc1 | 4 | 12 | · | · | 0 | 65* | 34
COCC(C)n1c(C)cc(C(=O)COC(=O)c2cccn2C)c1C (stereo not drawn) | -6 | 1 | 1 | 0 | -2 | 67* | ?
COC(=O)c1ccc(Oc2cc(C)nc(-n3nc(C)cc3C)n2)cc1 | 12 | -5 | 11 | -3 | 0 | 59* | 89*
CC(C)CCCCCCCCCCCCC(=O)NCC(=O)NC1C(O)C(O)C(Nc2ncnc3nc[nH]c23)OC1C(O)CO (stereo not drawn) | · | · | · | · | -2 | 89* | 86*
CCC(C)C(C(=O)NCCCCCCCCCCC(=O)N1CCN(C(=O)OC(C)(C)C)CC1)n1cc(CCCCCNC(=O)OC(C)(C)C)nn1 (stereo not drawn) | · | · | -11 | 1 | · | · | ·
CN(C)CCN1C(=O)c2cccc3cc([N+](=O)[O-])cc(c23)C1=O | -17 | 16 | · | · | -1 | 66* | 84*
COc1cc(/C=C/c2nc(N)nc(-c3ccccc3O)n2)cc(OC)c1OC | 3 | 6 | 7 | 0 | -2 | -4 | ·
CC(=O)NN1C(=O)c2ccccc2NC1c1ccc([N+](=O)[O-])o1 (stereo not drawn) | -16 | 4 | 3 | 18 | 0 | 61* | 4
c1nc(CCO[C@H]2CCCCO2)cc2cc3c(cc12)OCO3 | 4 | 6 | · | · | 1 | 63* | 36
Cc1[nH]nc2ccc(-c3cncc(OC[C@@H](N)Cc4c[nH]c5ccccc45)c3)cc12 | · | · | · | · | -1 | 95* | 91*
COCC(C)n1c(C)cc(C(=O)COC(=O)c2cnc(Cl)c(Cl)c2)c1C (stereo not drawn) | 5 | 11 | -1 | 12 | 1 | -4 | ·
CCOC(=O)C1C(OC(=O)c2ccccc2)CC2CCC1N2C (stereo not drawn) | -4 | 6 | · | · | -1 | 70* | 1
O=C(NNC(=O)c1cccs1)c1ccco1 | -3 | 11 | -11 | -2 | 3 | 64* | 88*
CCC(=O)N1CCc2cc(S(=O)(=O)N(C)c3ccc(OC)cc3OC)ccc21 | 5 | -3 | -1 | 7 | -1 | -7 | ·
CCN1CC2C3C(=O)N(C)C(=O)C3[C@](C)(C1=O)N2C(=O)c1ccc(C(F)(F)F)cc1 (stereo partly drawn) | · | · | 1 | 3 | · | · | ·
Cc1ccc(-n2c([S-])c(C(=O)Nc3ccc(OC(F)F)cc3)[n+]3ccc(C(=O)NCCO)cc23)cc1C | -11 | 5 | -13 | -7 | 1 | 78* | 0
COCCn1c(C)cc(C2=NNC(=NC3CC3)SC2)c1C | -6 | -6 | 3 | 8 | 0 | 92* | 94*
